For 15 molecules, Potency results are on record in PubChem BioAssay (NCATS).

Test [1] can be described thus: Quantitative High-Throughput drug screen in 47 multiple myeloma cell lines against the NCATS MIPE library collection: Karpas620_DSMZ cell viability assay (AID 1918959). Also: nearly all actives have a fitted effect of over 30% in size. Also: potency is read from the fitted curve at half-maximal effect. The procedure, abridged:
(§1)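 Steps: seed 500 cells per well; pin-transfer MIPE 4.0 library; incubate 48 h at 37C, 5% CO2, humidified; add CellTiter-Glo, 5 min room temperature; read luminescence.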

Test [2] can be described thus: Quantitative High-Throughput drug screen in 47 multiple myeloma cell lines against the NCATS MIPE library collection: JIM3_ECACC cell viability assay (AID 1918963; also: nearly all actives have a fitted effect of over 35% in size; also: potency is read from the fitted curve at half-maximal effect). In a few lines: as §1
The nature of test [3]: Quantitative High-Throughput drug screen in 47 multiple myeloma cell lines against the NCATS MIPE library collection: INA6_PLB cell viability assay (AID 1918965; also: nearly all actives have a fitted effect of over 55% in size; also: potency is read from the fitted curve at half-maximal effect). In a few lines: (§2)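 CellTiter-Glo luminescence (ATP) after 48 h compound exposure, 37C/5% CO2; 500 cells/well; MIPE 4.0 approved/investigational drugs pinned in; DMSO = 100%, media only = 0% viability.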
The nature of test [4]: Quantitative High-Throughput drug screen in 47 multiple myeloma cell lines against the NCATS MIPE library collection: H1112_PLB cell viability assay (AID 1918967; also: nearly all actives have a fitted effect of over 30% in size; also: potency is read from the fitted curve at half-maximal effect). The procedure, abridged: (§3)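 Inhibition of cell viability is measured here. Each line was plated at 500 cells per well, treated with MIPE 4.0 drugs, kept 48 hours at 37C, then assayed for ATP content by CellTiter-Glo luminescence.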

The nature of test [5]: Quantitative High-Throughput drug screen in 47 multiple myeloma cell lines against the NCATS MIPE library collection: KMS26_JCRB cell viability assay (AID 1918975). Also: nearly all actives have a fitted effect of over 45% in size. Also: potency is read from the fitted curve at half-maximal effect. The procedure, abridged:
(§4)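 Viability readout: CellTiter-Glo luminescence following 5 min room-temperature incubation with reagent. Prior exposure: 48 h, 37C, humidified 5% CO2, 500 cells per well.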

Test [6] can be described thus: Quantitative High-Throughput drug screen in 47 multiple myeloma cell lines against the NCATS MIPE library collection: NCIH929_DSMZ cell viability assay (AID 1918978). Also: nearly all actives have a fitted effect of over 35% in size. Also: potency is read from the fitted curve at half-maximal effect. In a few lines:
(§5)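 500 cells/well; MIPE 4.0 drugs pin-transferred; 48 h, 37C, 5% CO2. CellTiter-Glo, 5 min RT, luminescence. Controls: DMSO 100%, media 0%.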

Test [7] in a line: Quantitative High-Throughput drug screen in 47 multiple myeloma cell lines against the NCATS MIPE library collection: KHM11_PLB cell viability assay (AID 1918962). Also: nearly all actives have a fitted effect of over 35% in size. Also: potency is read from the fitted curve at half-maximal effect. The procedure, abridged:
as §1

A short description of test [8]: Quantitative High-Throughput drug screen in 47 multiple myeloma cell lines against the NCATS MIPE library collection: JIM1_ECACC cell viability assay (AID 1918964; also: potency is read from the fitted curve at half-maximal effect). In a few lines:
as §3

A short description of test [9]: Quantitative High-Throughput drug screen in 47 multiple myeloma cell lines against the NCATS MIPE library collection: KMS27_JCRB cell viability assay (AID 1918970). Also: nearly all actives have a fitted effect of over 30% in size. Also: potency is read from the fitted curve at half-maximal effect. Particulars: KMS27 myeloma cells, CellTiter-Glo ATP viability, 48 h; viability (% of DMSO): at 45.8 µM (top of the series). In a few lines: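 Viability inhibition screen, 48 h compound exposure, luminescent ATP read-out.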
In general terms: In ATP-based viability assays light output follows the ATP content of the culture.

Test [10] in a line: Quantitative High-Throughput drug screen in 47 multiple myeloma cell lines against the NCATS MIPE library collection: MMM1_PLB cell viability assay (AID 1918976). Also: potency is read from the fitted curve at half-maximal effect; nearly all actives have a fitted effect of over 35% in size. In a few lines: as §5
A short description of test [11]: Quantitative High-Throughput drug screen in 47 multiple myeloma cell lines against the NCATS MIPE library collection: KMS12PE_JCRB cell viability assay (AID 1918972). Also: nearly all actives have a fitted effect of over 30% in size. Also: potency is read from the fitted curve at half-maximal effect. The procedure, abridged: as §2
Test [12] in a line: Quantitative High-Throughput drug screen in 47 multiple myeloma cell lines against the NCATS MIPE library collection: Karpas25_ECACC cell viability assay (AID 1918968; also: nearly all actives have a fitted effect of over 35% in size; also: potency is read from the fitted curve at half-maximal effect). The procedure, abridged:
as §3

A short description of test [13]: Quantitative High-Throughput drug screen in 47 multiple myeloma cell lines against the NCATS MIPE library collection: KMS12BM_JCRB cell viability assay (AID 1918971). Also: nearly all actives have a fitted effect of over 35% in size. Also: potency is read from the fitted curve at half-maximal effect. In a few lines: as §4
The nature of test [14]: Quantitative High-Throughput drug screen in 47 multiple myeloma cell lines against the NCATS MIPE library collection: MOLP8_DSMZ cell viability assay (AID 1918977). Also: nearly all actives have a fitted effect of over 45% in size. Also: potency is read from the fitted curve at half-maximal effect. In a few lines:
as §5

Test [15] is described as follows: Quantitative High-Throughput drug screen in 47 multiple myeloma cell lines against the NCATS MIPE library collection: Karpas417_ECACC cell viability assay (AID 1918961). Particulars: Karpas417 myeloma viability, CellTiter-Glo ATP luminescence, 48 h; viability (% of DMSO): at 45.8 µM (top of the series). In a few lines:
as §2

A short description of test [16]: Quantitative High-Throughput drug screen in 47 multiple myeloma cell lines against the NCATS MIPE library collection: JJN3_DSMZ cell viability assay (AID 1918966; also: nearly all actives have a fitted effect of over 50% in size; also: potency is read from the fitted curve at half-maximal effect). In a few lines:
as §3

Test [17] can be described thus: Quantitative High-Throughput drug screen in 47 multiple myeloma cell lines against the NCATS MIPE library collection: OCIMY1_PLB cell viability assay (AID 1918979). Also: nearly all actives have a fitted effect of over 35% in size. Also: potency is read from the fitted curve at half-maximal effect. In a few lines: as §5
A short description of test [18]: Quantitative High-Throughput drug screen in 47 multiple myeloma cell lines against the NCATS MIPE library collection: KMS20_JCRB cell viability assay (AID 1918973). Also: nearly all actives have a fitted effect of over 45% in size. Also: potency is read from the fitted curve at half-maximal effect. In a few lines: as §3
Test [19] is described as follows: Quantitative High-Throughput drug screen in 47 multiple myeloma cell lines against the NCATS MIPE library collection: KMS21BM_JCRB cell viability assay (AID 1918974). Particulars: ATP luminescence, 48 h; viability: at 45.8 µM (top of the series). In a few lines:
as §3

Each structure is given as a SMILES string. Results filed as inconclusive are left out. Calls of active or inactive are those of the source. Calls follow the shape of the dose curve; as a rule, active = well fitted curve in the direction sought with a large enough effect; inconclusive = small, poorly fitted or top-dose-only effect, or another doubt; inactive = no such curve, though single readings can be large; an effect the other way counts as inactive or inconclusive.

Take `O=C(NC1CC1)c1cccc(-c2ccc3c(NC(=O)C4CC4)n[nH]c3c2)c1`: the Potency entry in test [1] was “inactive”. The Potency was 11.8 µM (active) in test [2]; 5.26 µM (active) in test [3]; 6.62 µM (active) in test [4]; 2.64 µM (active) in test [5]; 16.6 µM (active) in test [6].
As to `CCc1nc(-c2cccc(C)c2)c(-c2ccnc(NC(=O)c3ccccc3)c2)s1`, the Potency was 3.32 µM (active) in test [1]; 0.935 µM (active) in [7]; 9.35 µM (active) in test [8]; 16.6 µM (active) in test [3]; 14.8 µM (active) in [4]; 16.6 µM (active) in [10]. For the same molecule, in test [9], the Potency result was “inactive”.
For `O=C(NCc1ccccc1)[C@H](Cc1ccccc1)NC(=O)[C@@H]1O[C@@H]1C(=O)NCCc1ccc(O)cc1`, the Potency in test [1] was 26.4 µM (active); in [8], 18.7 µM (active); in test [11] it was 23.5 µM (active); in test [10], 20.9 µM (active). The Potency entry in test [7], in [2], in test [4] and in [6] was “inactive” throughout.
Consider `Cc1coc2c1C(=O)C(=O)c1c-2ccc2c(C)cccc12`, for which the Potency in test [1] was 6.62 µM (active); in test [3] it was 13.2 µM (active); in test [12], 2.96 µM (active); in [13] it was 13.2 µM (active); in test [5] it was 6.62 µM (active); in [10] it was 20.9 µM (active). Besides, in test [14], the Potency is 9.35 µM (active). In addition, the Potency result in test [7] and in test [8] was “inactive” in each case.
Consider `CCn1c(=O)c2c(nc(C=Cc3ccc(OC)c(OC)c3)n2C)n(CC)c1=O`, for which the Potency entry in [1], in [15], in test [16], in test [4], in [12] and in test [13] was “inactive” in each case. Moreover, the Potency result in [5], in [14], in test [6] and in [17] was “inactive” throughout.
Consider `FC(F)(F)c1ccc(Nc2nc3ccc(Oc4ccnc(-c5ncc(C(F)(F)F)[nH]5)c4)cc3[nH]2)cc1`, for which the Potency is 26.4 µM (active) in test [1]; 20.9 µM (active) in test [7]; 23.5 µM (active) in test [2]; 11.8 µM (active) in test [8]; 18.7 µM (active) in test [3]; 20.9 µM (active) in test [12]. In addition, the Potency in test [9] is 23.5 µM (active); in test [13] it was 18.7 µM (active); in [11] it was 14.8 µM (active).
On to `Cc1ccccc1C(=O)Nc1ccc(C(=O)N2CCCC(O)c3cc(Cl)ccc32)c(C)c1` (configuration not stated), for which the Potency result in [1], in test [2], in [4], in [13], in test [14] and in test [17] was “inactive” each time. The Potency was 13.2 µM (active) in test [16] and 14.8 µM (active) in test [12].
In the case of `Cn1cc(-c2ccc3ncc(Cc4ccc5ncccc5c4)n3n2)cn1`, the Potency result in [1], in test [4], in test [12], in test [5], in test [14] and in [6] was “inactive” each time. For the same molecule, the Potency result in test [17] is “inactive”. Further, the Potency in [2] is 16.6 µM (active); in test [3], 13.2 µM (active).
Take `CN(C)CCN1C(=O)c2cccc3cc(N)cc(c23)C1=O`: the Potency was 26.4 µM (active) in test [1]; 7.43 µM (active) in test [7]; 14.8 µM (active) in [2]; 18.7 µM (active) in test [8]; 3.32 µM (active) in test [3]; 20.9 µM (active) in [16]. Moreover, the Potency is 18.7 µM (active) in test [4]; 18.7 µM (active) in [12]; 5.26 µM (active) in test [13]; 20.9 µM (active) in test [5]; 11.8 µM (active) in [10]; 23.5 µM (active) in test [14]. The Potency in [6] was 8.33 µM (active).
Take `CN[C@@H]1C[C@H]2O[C@@](C)([C@H]1OC)n1c3ccccc3c3c4c(c5c6ccccc6n2c5c31)C(=O)N[C@H]4O`: the Potency in test [1] was 0.59 µM (active); in [7] it was 0.0296 µM (active); in test [2], 0.148 µM (active); in [3], 0.0418 µM (active); in test [16] it was 1.66 µM (active); in [4] it was 0.526 µM (active). The Potency in [12] was 0.132 µM (active); in test [10] it was 1.48 µM (active); in test [6] it was 0.118 µM (active); in test [17], 0.935 µM (active).
Take `O=C(O)[C@H](CC(=O)N1C[C@@H]2CCCC[C@H]2C1)Cc1ccccc1`: the Potency entry in [1], in test [7], in test [2], in [16], in test [4] and in test [18] was “inactive” in each case. Also, the Potency entry in test [5] and in test [6] was “inactive” throughout.
`c1cncc(CN2CCC(n3ncc4c(N5CCOCC5)nc(-c5ccc6[nH]ccc6c5)nc43)CC2)c1`: the Potency result in [1] and in test [19] was “inactive” each time. Moreover, the Potency is 1.66 µM (active) in test [7]; 5.26 µM (active) in test [2]; 5.9 µM (active) in [3]; 5.9 µM (active) in test [16]; 13.2 µM (active) in [4]; 13.2 µM (active) in test [13]. The Potency in test [10] is 7.43 µM (active); in test [14], 2.96 µM (active); in test [6], 0.332 µM (active); in [17] it was 16.6 µM (active).
As for `CN(C)CC[C@H](c1ccc(Cl)cc1)c1ccccn1`, the Potency result in [1], in test [7], in [2], in test [3], in [4] and in test [12] was “inactive” in each case. In addition, the Potency entry in test [5] and in test [6] was “inactive” in each case.
With `OCc1ccccc1O[C@@H]1O[C@H](CO)[C@H](O)[C@H](O)[C@H]1O`, the Potency result in test [1], in test [7], in [2], in test [8], in test [12] and in test [9] was “inactive” each time. Also, the Potency result in [11], in test [5] and in [17] was “inactive” throughout. In addition, the Potency in test [3] is 13.2 µM (active); in test [6], 11.8 µM (active).
Regarding `CC(C)NC[C@@H](C(=O)N1CCN(c2ncnc3c2[C@H](C)C[C@H]3O)CC1)c1ccc(Cl)cc1`, the Potency in test [1] was 4.18 µM (active); in [7] it was 14.8 µM (active); in [2], 1.66 µM (active); in test [16], 6.62 µM (active); in test [4], 3.72 µM (active); in [12], 0.469 µM (active). For the same molecule, the Potency was 1.87 µM (active) in test [9]; 0.469 µM (active) in test [11]; 0.743 µM (active) in [18]; 1.32 µM (active) in [5]; 0.0264 µM (active) in test [10]; 0.296 µM (active) in test [14]. For the same molecule, the Potency was 0.105 µM (active) in test [6] and 16.6 µM (active) in [17].
